Among the data in PubChem BioAssay AID1851 (National Center for Advancing Translational Sciences (NCATS), 2009) are AC50 and activity, negative = inhibition values, retold here.

Several values for one entry are separate records, joined by “and”; a condition that tells them apart may be missing. Equal entries are not always repeated. Among all 16,000 compounds or so, about 5,800 (36%) were called active. Roughly 23% stayed inconclusive and do not appear here. This is one part of the list. Unmarked numbers belong to inactive results. Calls follow the shape of the dose curve; as a rule, active = well fitted curve in the direction sought with a large enough effect; inconclusive = small, poorly fitted or top-dose-only effect, or effect the other way; inactive = no such curve, though single readings can be large or run the other way.
% is scaled to controls: 0 for no effect and ±100 for the full control effect.

Sequence of Cytochrome P450 2C19 (Homo sapiens) (P33261 whole entry, looked up): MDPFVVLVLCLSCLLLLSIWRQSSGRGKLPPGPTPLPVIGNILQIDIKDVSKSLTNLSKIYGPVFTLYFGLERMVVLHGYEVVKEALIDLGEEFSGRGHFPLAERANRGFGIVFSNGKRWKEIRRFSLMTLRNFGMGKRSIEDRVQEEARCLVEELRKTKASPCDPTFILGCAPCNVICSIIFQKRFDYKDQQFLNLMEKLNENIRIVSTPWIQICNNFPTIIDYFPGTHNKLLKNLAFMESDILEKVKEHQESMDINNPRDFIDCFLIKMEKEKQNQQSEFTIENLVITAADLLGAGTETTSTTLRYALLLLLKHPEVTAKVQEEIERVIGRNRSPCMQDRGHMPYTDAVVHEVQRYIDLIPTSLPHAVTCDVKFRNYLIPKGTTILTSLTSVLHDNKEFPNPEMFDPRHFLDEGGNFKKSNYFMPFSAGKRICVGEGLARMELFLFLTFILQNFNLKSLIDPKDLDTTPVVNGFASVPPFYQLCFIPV

This experiment addresses Cytochrome P450 2C19 (Homo sapiens) (UniProt P33261). Briefly: Cytochrome panel assay with activity outcomes. Conditions: recombinant CYP, pro-luciferin dealkylation, luminescence, p450-cyp2c19; series mostly up to 57.1 µM.
For `CCOC(=O)c1cnc2cc(-c3ccc(C(C)(C)C)cc3)nn2c1N`, the AC50 was 0.562 µM (active).

With `COc1ccccc1N1CCN(C[C@@H]2CN3C(=O)N(C)c4ccccc4C3=N2)CC1`, the AC50 entry is “inactive”. Still for that read-out and setting: under `CN(C)CCCN1c2ccccc2Sc2ccc3ccccc3c21` stands 1 µM (active). On the same count and under the same terms, the value for `CCN(CC)CCNC(=O)c1cc(Cl)c(N)cc1OC` was “inactive”; that for `CN1CCN(c2nc(-c3cccc(C#N)c3)nc3ccccc23)CC1` was “inactive”. On the same count and under the same terms, the value for `COc1ccc([C@@H](Nc2ccccn2)c2cc(C(C)(C)C)cc(C(C)(C)C)c2O)cc1` was 2.51 µM (active). In the case of `Cc1nn(-c2nc3ccccc3[nH]2)c(N)c1-c1ccc(Cl)cc1`, the AC50 was 4.47 µM (active). In the case of `Cc1ccc(-n2ccnc2SCC(=O)N(CC(C)C)C2CCS(=O)(=O)C2)c(C)c1` (stereo unspecified), the AC50 was 10 µM (active). Same read-out and setting: the value for `Cc1ccc(NS(=O)(=O)c2cc(C(=O)NCc3ccccn3)ccc2Cl)cc1` was 5.01 µM (active). Still for that read-out and setting: the value for `Cc1nn(-c2ccccc2)c(Cl)c1C(=O)Nc1c(C)n(C)n(-c2ccccc2)c1=O` was “inactive”; that for `C[n+]1cc2c3c(ccc2c2ccc4cc5c(cc4c21)OCO5)OCO3` was 6.31 µM (active); that for `CC(C)C(=O)N1CCN(c2ccccc2NC(=O)c2cccc(Cl)c2)CC1` was 14.1 µM (active).

For `CCc1ccc(OCC(=O)OC2CCS(=O)(=O)C2)cc1` (stereo unspecified), the AC50 entry was “inactive”.

For the molecule `CNc1c2c(nn1C)CCCC2`, the AC50 entry is “inactive”. Turning to `Cn1c(=O)c2[nH]cnc2n(C)c1=O`, the AC50 entry was “inactive”.

In the case of `CC(C)CC(=O)Nc1ccccc1-c1nnn(CC(=O)N2CCc3ccccc3C2)n1`, the concentration at half-maximal activity (AC50) is 14.1 µM (active). On to `Cc1nc2cnc(N3CCNCC3)nc2n(-c2ccccc2)c1=O`, for which the AC50 result was “inactive”. Still for that read-out and setting: under `CNc1cc(-c2ccccc2CN(C)C)ncn1` stands “inactive”; under `COc1ccc(NC(=O)N2CCCC3(CCN(C(=O)c4cc(C(F)(F)F)cc(C(F)(F)F)c4)CC3)C2)cc1`, “inactive”; under `CN(CC(=O)O/N=C(\N)c1ccccn1)S(=O)(=O)c1ccccc1`, “inactive”.

Turning to `COc1ccc(CCNC(=O)COc2ccc(S(=O)(=O)NC3CCCCC3)cc2Cl)cc1`, the half-maximal activity concentration (AC50) was 7.94 µM (active).

For the molecule `O=c1[nH]c2cc(Cl)ccc2c(O)c1-c1ccc(Oc2ccccc2)cc1`, the AC50 result was “inactive”. Turning to `O=C(O)C(Sc1ccc(Cl)cc1)Sc1ccc(Cl)cc1`, the AC50 is 0.1 µM (active). `CN(C)Cc1ccccc1-c1cc(NC2CC2)ncn1`: the AC50 result is “inactive”.

With `CCOc1ccc(OCCOc2ncnc3ccccc23)cc1`, the AC50 was 10 µM (active). For the molecule `Cn1cc(-c2nc3cnc(N4CCNCC4)nc3n(C)c2=O)c2ccccc21`, the AC50 was 10 µM (active). The same measure, in the same setting: the value for `CC(=O)NCCNc1ncnc2ccc(-c3ccc4c(c3)OCO4)cc12` was 6.31 µM (active); that for `COc1ccccc1CN1CCCC2(CCN(C(=O)c3ccncc3)CC2)C1` was “inactive”; that for `NC(=O)N/N=C\c1ccc([N+](=O)[O-])o1` was “inactive”.

Consider `Cc1cc(C)n(-c2cc(N3CCN(C(=O)c4ccc(C(C)(C)C)cc4)CC3)ccc2[N+](=O)[O-])n1`, for which the concentration at half-maximal activity (AC50) is 2.82 µM (active). `COc1ccc(Br)c2c1C[C@H](C(=O)O)CC2`: the activity, negative = inhibition is 39.7% [at 11.4 µM]. Still for that read-out and setting: under `CCOc1ccccc1Nc1ccc(N)cc1S(=O)(=O)O` stands -16.1% [at 11.4 µM]. As to `COc1ccc(CNc2ncncc2-c2cccc(C#N)c2)c(OC)c1`, the AC50 was 5.01 µM (active). Regarding `Cc1ccc(CCN2CC(C(=O)NCCN3CCOCC3)CC2=O)cc1` (stereo unspecified), the AC50 entry is “inactive”.

As for `CCCCn1nc2cc(C(=O)NCCCCc3ccccc3)ccc2c1OCC`, the AC50 is 22.4 µM (active). For `COc1cc2nc(N(C)CCCNC(=O)[C@@H]3CCCO3)nc(N)c2cc1OC`, the activity, negative = inhibition was -17.6% [at 25.6 µM].

In the case of `Fc1ccc(NC(=S)NCCc2ccccc2)c(F)c1F`, the AC50 was 0.355 µM (active). As to `O=C1C(Cc2ccccc2)C(c2ccccc2)N1c1ccccc1` (stereo unspecified), the half-maximal activity concentration (AC50) is 1.26 µM (active). On the same count and under the same terms, under `CCOC(=O)C1C(=O)C=C(c2ccc(NS(C)(=O)=O)cc2)CC1c1ccco1` (stereo unspecified) stands 14.1 µM (active); under `Cc1cnc(CNc2ncnc3ccc(-c4ccccc4C)cc23)cn1`, 15.8 µM (active). Still for that read-out and setting: under `COc1cc(N)c(Cl)cc1C(=O)OCCCN1CCCCC1` stands “inactive”. In the case of `Cc1cc(C)cc(C(=O)N(C)[C@H](Cc2ccc(-c3ccccc3)cc2)C(=O)N[C@@H](Cc2c[nH]c3ccccc23)C(=O)O)c1`, the AC50 was 10 µM (active). As to `Clc1ccc(CSc2ncnc3c2ncn3[C@@H]2CCCCO2)cc1`, the activity, negative = inhibition was -40.6% [at 11.4 µM]. Regarding `c1ccc2sc(SCCSc3nc4ccccc4s3)nc2c1`, the activity, negative = inhibition was 6.86% [at 11.4 µM]. As for `COc1ccc(/C=N/NC(=O)c2cc(-c3ccc(C)cc3C)nc3ccccc23)cc1COC(C)=O`, the AC50 entry was “inactive”. In the case of `CNC[C@@H](SC)c1ccc(O)c(O)c1`, the activity, negative = inhibition was -19% [at 11.4 µM].

Consider `CCCNS(=O)(=O)c1ccc(OCC(=O)OC)cc1`, for which the AC50 was 10 µM (active).

As to `CN(C)C(=O)c1ccc(-c2nc(NC3CCNCC3)c3ccccc3n2)cc1`, the AC50 result is “inactive”. Turning to `O=C(NCc1cccnc1)[C@@H]1[C@@H](C(=O)O)[C@H]2CC[C@@H]1O2`, the activity, negative = inhibition was 23.6% [at 11.4 µM].

For `Cc1ccccc1C(=O)NC(=S)NCC(=O)c1ccccc1`, the concentration at half-maximal activity (AC50) was 4.47 µM (active). Regarding `Oc1ccc(Cl)cc1C=Nc1cnc2ccccc2c1`, the activity, negative = inhibition was -4.43% [at 11.4 µM].

Consider `CCOC(=O)c1cnc2ccc(C)cc2c1Sc1ccccc1C(=O)OC`, for which the AC50 is 1.26 µM (active). Consider `O=C(c1csnn1)N1CCC2(CC1)CN(c1ccccn1)C2`, for which the AC50 result was “inactive”. Still for that read-out and setting: under `C[C@@H](/C=C\c1cccc(Oc2ccc(F)cc2)c1)N(O)C(N)=O` stands 3.98 µM (active); under `COC(=O)N1CCC2(CC1)CN(C(=O)Nc1ccc(OC)cc1)C2`, “inactive”.

For `O=c1oc2cc(N=Cc3ccc4c(c3)OCO4)ccc2c2ccccc12`, the activity, negative = inhibition is -3.38% [at 11.4 µM].

Regarding `CCc1c(C(=O)NCc2ccc3c(c2)OCO3)[nH]c(C)c1C(C)=O`, the concentration at half-maximal activity (AC50) was 7.08 µM (active).

`CN(C)Cc1ccccc1-c1nccc(NC2CC2)n1`: the AC50 result is “inactive”. Same read-out and setting: under `CCCCCc1nnc(NC(=O)C(=O)OCC)s1` stands “inactive”; under `CC1=CC(=C2C(=O)c3ccccc3C2=O)C=C(C)N1Cc1ccco1`, 4.47 µM (active); under `CC(C)Oc1ccc(C2CC(=O)NC3=C2C(=O)CCC3)cc1` (stereo unspecified), 22.4 µM (active).

`O=S(=O)(c1ccccc1)N1CCC[C@@]2(CCN(C(c3ccccc3)c3ccccc3)C2)C1`: the AC50 entry was “inactive”. The same measure, in the same setting: under `CC(C)(C)NC(=O)CSc1nnc(Cc2ccc3c(c2)OCO3)n1C1CCCCC1` stands “inactive”; under `O=C(COc1ccccc1C(=O)N/N=C\c1ccc(O)c(O)c1)N/N=C/c1ccc(O)c(O)c1`, 15.8 µM (active); under `CCCNC(=O)N1CCC(C(=O)c2ccc(F)cc2)CC1`, 17.8 µM (active). On the same count and under the same terms, the value for `Cc1cc(C)n(CCCNCC(O)c2ccccc2)n1` (stereo unspecified) was “inactive”; that for `NC(=NCc1ccccc1)NC(=O)c1nc(Cl)c(N)nc1N` was “inactive”; that for `O=C(CCC1CCCCC1)Nc1c2c(nn1-c1ccc(F)cc1)CS(=O)(=O)C2` was 15.8 µM (active). Regarding `CC(C)N(C(=O)CSc1nc2ccccc2n1-c1ccccc1)C(C)C`, the AC50 is 7.94 µM (active). As to `O=[N+]([O-])c1cc(Cl)cc2c1nc(NCCO)c1ccccc12`, the activity, negative = inhibition is -34.6% [at 11.4 µM]. In the case of `O=C(O)CSCCc1ccccc1`, the activity, negative = inhibition was 6.64% [at 11.4 µM]. For the molecule `C=CCNC(=O)c1ccccc1Cl`, the AC50 result was “inactive”. In the case of `CCOC(=O)c1[nH]c2ccc(OC)cc2c1NC(=O)c1ccc2c(c1)OCO2`, the AC50 was 7.08 µM (active). Consider `Cc1c(C=O)c2ccccn2c1C(=O)c1ccncc1`, for which the AC50 is 1.78 µM (active). On to `C=C(NC(=O)C(=C)NC(=O)c1csc(C2=N[C@@H]3c4csc(n4)[C@@H]4NC(=O)c5csc(n5)[C@@H]([C@](C)(O)[C@H](C)O)NC(=O)[C@@H]5CSC(=N5)/C(=C/C)NC(=O)[C@@H]([C@H](C)O)NC(=O)c5csc(n5)[C@]3(CC2)NC(=O)[C@@H](C)NC(=O)C(=C)NC(=O)[C@@H](C)NC(=O)[C@@H]([C@@H](C)CC)N[C@H]2C=Cc3c([C@H](C)O)cc(nc3[C@@H]2O)C(=O)O[C@H]4C)n1)C(N)=O`, for which the activity, negative = inhibition was 15.8% [at 25.6 µM]. Take `OCCn1cnc2c(SCc3ccccc3)ncnc21`: the activity, negative = inhibition was 12.6% [at 11.4 µM]. As for `O=C(O)[C@@H]1C[C@@H](C(=O)O)N1`, the AC50 was 25.1 µM (active).

With `COc1ccc(C(=O)c2ccc(OC)c(OC)c2)cc1OC`, the AC50 is 2.82 µM (active). Still for that read-out and setting: under `CN1CCN(c2ncncc2-c2ccccc2Cl)CC1` stands “inactive”.

With `Cc1nc([N+](=O)[O-])c(N2CCN(C)CC2)n1Cc1ccccc1`, the AC50 result was “inactive”. Same read-out and setting: under `CC(C)(C)NS(=O)(=O)c1ccc(NC(=O)C(Sc2ccccc2)c2ccccc2)cc1` (stereo unspecified) stands 3.55 µM (active).

`NC(=O)c1cc[n+](CC2=C(C(=O)[O-])N3C(=O)[C@@H](NC(=O)Cc4cccs4)[C@@H]3SC2)cc1`: the AC50 result is “inactive”. Consider `O=C(N/N=C1/C[C@@H](O)[C@@H](O)[C@@H]2[C@@H]3C(=O)N(Cc4ccccc4)C(=O)[C@H]3CC[C@H]12)OCc1ccccc1`, for which the activity, negative = inhibition was 0.945% [at 11.4 µM].

`COc1cc(/C=C(/C#N)c2nc3ccccc3[nH]2)ccc1OCC(=O)Nc1ccccc1C`: the AC50 is 4.47 µM (active). In the case of `Cc1ccccc1OCCCn1c(=O)sc2ccccc21`, the AC50 was 1 µM (active).

With `O=C(O)CN1CCN(Cc2ccccc2)C1=O`, the AC50 is 6.31 µM (active). Still for that read-out and setting: under `COc1cccc2cc(C(=O)CC3(O)C(=O)N(Cc4ccccc4)c4ccccc43)c(=O)oc12` (stereo unspecified) stands 25.1 µM (active); under `CCOC(=O)c1cc2c(C)n(-c3ccc(C)cc3)c(C)c2ccc1=O`, 14.1 µM (active).

With `C/C(CCN1CCCc2nc(C)c(C)cc21)=N\OC[C@@H](C)[C@H](OCc1ccccc1)C(C)C`, the activity, negative = inhibition was -29.2% [at 11.4 µM]. For the molecule `OC[C@H]1NC[C@H](O)[C@@H](O)[C@H]1O`, the AC50 entry was “inactive”. Turning to `CCN1C(=O)[C@H]2[C@H]3[C@H](O)[C@H](O)C/C(=N/OC[C@@H](O)COCc4ccco4)[C@@H]3CC[C@@H]2C1=O`, the activity, negative = inhibition was 29.6% [at 11.4 µM] and 41.4% [at 11.4 µM].

Consider `N#C/C(=C\Nc1ccccn1)C(=O)c1ccco1`, for which the activity, negative = inhibition was -6.24% [at 11.4 µM]. For the molecule `CC1(C)S[C@@H]2[C@H](NC(=O)[C@@H](N)c3ccccc3)C(=O)N2[C@H]1C(=O)O[C@H]1OC(=O)c2ccccc21`, the activity, negative = inhibition was -21% [at 25.6 µM]. Turning to `COc1cccc(/C=N/NC(=O)c2cccc([N+](=O)[O-])c2)c1OS(=O)(=O)c1ccc(C)cc1`, the AC50 is 4.47 µM (active). Same read-out and setting: under `O=[N+]([O-])c1cccc(-c2nc(-c3ccccc3)c(-c3cccs3)[nH]2)c1` stands 2.51 µM (active); under `CN1CCc2cc3c(cc2[C@@H]1[C@@H]1C(=O)Oc2c1ccc1c2OCO1)OCO3`, 0.02 µM (active).

By AC50 is commonly meant the midpoint of the concentration-response curve, whichever way the signal moves.
